The results in this text go back to PubChem BioAssay.

Test [1] in a line: compounds binding Alexa647 anti-His antibody – biochemical, small-molecule microarray, 635 nm fluorescence, artefact control for SMM control protein annotation, primary screen (AID 1128).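 Note: score merges feature fluorescence with signal-to-noise for each printed compound spot.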 Particulars: higher = more signal.
The subject of test [2] is Human papillomavirus type 1a E7 protein (residues 1-88). Put plainly: HPV1a E7 small-molecule binders, primary screen, biochemical, small-molecule microarray, residues 1-88, 635 nm (AID 1129). Particulars: small-molecule microarray binding, fluorescence 635 nm; higher = more signal.
Test [3] concerns the target Focal adhesion kinase 1 (Homo sapiens) (UniProt Q05397). Put plainly: PTK2 protein binding on printed compound slides – biochemical, small-molecule microarray, 635/667 nm fluorescence, BSA, DTT, primary screen (AID 1130).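 Note: composite of spot emission at 667 nm and signal to noise over triplicate slides.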 The note with it: 635 nm fluorescence, higher = more signal.
The test system of test [4] is Fibrinogen (Alexa647-labelled). In words: Alexa647-fibrinogen binding to printed small molecules – biochemical, small-molecule microarray, 635/667 nm fluorescence, artefact control for SMM control-protein annotation, profiling panel (AID 1131).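 Note: z-score merges 667 nm fluorescence with per-spot signal-to-noise over triplicate slides.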 The note with it: fibrinogen-A647 binding fluorescence, higher = more signal.
The target of test [5] is Follistatin (Homo sapiens) (UniProt P19883). Put plainly: FST protein binding to printed compounds – biochemical, small-molecule microarray, 635/667 nm fluorescence, primary screen (AID 1132). The note with it: 635 nm fluorescence, higher = more signal.
Chain of Follistatin (Homo sapiens) (P19883 whole entry, looked up): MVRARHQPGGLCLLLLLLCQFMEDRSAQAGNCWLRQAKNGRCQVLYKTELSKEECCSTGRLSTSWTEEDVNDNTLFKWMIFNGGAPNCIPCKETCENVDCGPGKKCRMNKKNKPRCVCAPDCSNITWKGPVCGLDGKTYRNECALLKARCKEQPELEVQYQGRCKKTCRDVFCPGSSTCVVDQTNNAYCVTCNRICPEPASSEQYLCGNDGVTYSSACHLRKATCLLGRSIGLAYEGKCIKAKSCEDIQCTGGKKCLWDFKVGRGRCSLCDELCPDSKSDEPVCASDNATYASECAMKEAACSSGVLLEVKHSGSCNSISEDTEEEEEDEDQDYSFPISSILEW
Test [6] has as its target Fibroblast growth factor 2 (Homo sapiens) (UniProt P09038). In words: basic fibroblast growth factor binding to printed compounds – biochemical, small-molecule microarray, 635/667 nm fluorescence, primary screen (AID 1133). Particulars: FGF2, fluorescence 635/667, higher = more signal.
Test [7] can be described thus: JC-1 mitochondrial potential readout, lung cancer cells – cell-based, A549, JC-1 fluorescence, basal, 24 h, 100 nL, profiling panel (AID 1138).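 Note: A549 lung adenocarcinoma cells under basal conditions with no added stimulus; test concentration not given here.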 The note with it: higher = more signal.
The test system of another test is Lefty1. In words: Lefty1 protein binding to printed compounds – biochemical, small-molecule microarray, 635/667 nm fluorescence, primary screen (AID 1139). The note with it: fluorescence 635/667, higher = more signal.
The subject of test [8] is wheat germ agglutinin (Triticum aestivum), Alexa647-labelled. Put plainly: Alexa647-WGA lectin binding to printed small molecules – biochemical, small-molecule microarray, 635/667 nm fluorescence, artefact control for SMM control-protein annotation, profiling panel (AID 1140).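 Note: score merges 667 nm feature emission with signal to noise over triplicate slides.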 The note with it: WGA-A647 binding, 635 nm fluorescence, higher = more signal.
In test [9] the target is Luciferin 4-monooxygenase (Photinus pyralis) (UniProt P08659). In words: inhibition of purified Photinus pyralis luciferase – biochemical, luminescence, purified enzyme, 2006 set, primary screen (AID 1141).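 Note: cell-free assay with purified firefly luciferase at 100 ng per well in PBS; test concentration not given here.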 Particulars: purified firefly luciferase, SteadyGlo luminescence, 30 min; higher = more signal, called active from +8 up or from −8 down.
Chain of Luciferin 4-monooxygenase (Photinus pyralis) (P08659 whole entry, looked up): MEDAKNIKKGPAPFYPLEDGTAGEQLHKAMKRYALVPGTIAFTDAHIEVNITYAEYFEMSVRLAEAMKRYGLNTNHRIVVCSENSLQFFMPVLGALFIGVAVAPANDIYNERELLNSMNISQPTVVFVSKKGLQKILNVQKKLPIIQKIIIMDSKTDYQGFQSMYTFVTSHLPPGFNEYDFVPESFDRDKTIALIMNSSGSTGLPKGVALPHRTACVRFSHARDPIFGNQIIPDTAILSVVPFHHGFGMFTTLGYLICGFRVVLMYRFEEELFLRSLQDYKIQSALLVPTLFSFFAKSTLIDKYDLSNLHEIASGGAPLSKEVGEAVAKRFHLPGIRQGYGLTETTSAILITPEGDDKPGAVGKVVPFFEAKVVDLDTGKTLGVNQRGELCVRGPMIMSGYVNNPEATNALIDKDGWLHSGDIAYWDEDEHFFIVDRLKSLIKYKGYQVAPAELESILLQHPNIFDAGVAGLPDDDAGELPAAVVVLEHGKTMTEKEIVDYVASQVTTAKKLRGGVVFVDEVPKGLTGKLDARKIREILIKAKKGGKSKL
Test [10] concerns Wnt5a (protein binding on small-molecule microarray). Put plainly: small molecules binding Wnt5a protein – biophysical, small-molecule microarray, 635/667 nm fluorescence, primary screen (AID 1142).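 Note: fluorescence read at 667 nm with signal to noise per printed feature.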 The note with it: 635 nm fluorescence, higher = more signal.
The nature of test [11]: ATP-based viability of Huh7 replicon cells – cell-based, CellTiter-Glo luminescence, basal, 48 h, cytotoxicity control for HCV replication inhibitor project, primary screen (AID 1143).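 Note: Huh7 hepatoma cells carrying a hepatitis C replication reporter with no stimulus; test concentration not given here.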 Particulars: higher = more signal, called active from +8 up or from −8 down.
Test [12] is described as follows: Pseudomonas biofilm growth suppression – PAO1 strain, BacTiter-Glo luminescence, LB-PBS, primary screen (AID 1144). The note with it: P. aeruginosa PAO1 biofilm, 12 h, higher = more signal.
The nature of test [13]: basal CRE-LacZ reporter activity in PC12 – cell-based, unstimulated, primary screen (AID 1145). Particulars: no forskolin, luminescence, 4.5 h, higher = more signal, called active from +8 up or from −8 down.
Test [14] can be described thus: forskolin-driven CRE-LacZ activity in PC12 – cell-based, CRE-LacZ reporter, forskolin-stimulated, primary screen (AID 1146).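 Note: PC12 cells with 6xCRE LacZ reporter stimulated by forskolin 10 µM; beta-galactosidase reporter signal reflecting CREB driven transcription.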 Particulars: luminescence, 4.5 h, higher = more signal, called active from +8 up or from −8 down.
Test [15] deals with Streptavidin (Streptomyces avidinii) (UniProt P22629). Put plainly: compounds binding control protein streptavidin – biophysical, small-molecule microarray, 635/667 nm fluorescence, artefact control for SMM compound annotation, primary screen (AID 1147).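 Note: signal reflects streptavidin binding to arrayed compounds as a control protein.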 The note with it: higher = more signal.
Chain of Streptavidin (Streptomyces avidinii) (P22629 whole entry, looked up): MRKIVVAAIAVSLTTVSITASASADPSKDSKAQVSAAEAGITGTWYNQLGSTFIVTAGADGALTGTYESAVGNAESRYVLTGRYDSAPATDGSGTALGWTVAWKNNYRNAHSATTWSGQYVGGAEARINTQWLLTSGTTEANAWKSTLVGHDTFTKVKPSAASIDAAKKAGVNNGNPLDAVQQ
Test [16] can be described thus: probe aInhba binding on compound microarray – biochemical, small-molecule microarray, 635/667 nm fluorescence, primary screen (AID 1148).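 Note: score merges 667nm spot fluorescence with signal-to-noise for antibody binding to printed compounds.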 The note with it: higher = more signal.
Test [17] deals with Torsin-1A (Homo sapiens) (UniProt O14656). Put plainly: TOR1A wild-type binding on microarray – cell lysate, small-molecule microarray, lysate, 635/667 nm, primary screen (AID 1149). Particulars: COS7 hTOR1A-WT lysate, 635 nm fluorescence, higher = more signal.
Chain of Torsin-1A (Homo sapiens) (O14656 whole entry, looked up): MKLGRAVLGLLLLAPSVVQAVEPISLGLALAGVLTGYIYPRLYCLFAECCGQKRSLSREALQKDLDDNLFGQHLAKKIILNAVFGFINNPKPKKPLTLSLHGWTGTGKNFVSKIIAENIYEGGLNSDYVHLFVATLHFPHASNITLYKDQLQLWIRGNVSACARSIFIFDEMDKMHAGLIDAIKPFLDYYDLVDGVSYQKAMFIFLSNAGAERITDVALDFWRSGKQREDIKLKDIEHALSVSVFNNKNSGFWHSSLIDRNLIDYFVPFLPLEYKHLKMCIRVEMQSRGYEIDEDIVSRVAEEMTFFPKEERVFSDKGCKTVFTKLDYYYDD
For test [18] the target is unchanged. Put plainly: torsin A mutant lysate binding on microarrays – cell lysate, small-molecule microarray, COS7 lysate, 635/667 nm fluorescence, primary screen (AID 1150).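 Note: score pools 667 nm emission and signal to noise measuring lysate protein binding.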 The note with it: COS7 hTOR1A mutant lysate, 635 nm fluorescence, higher = more signal.
Test [19] deals with Sonic hedgehog protein (Shh). Put plainly: Sonic hedgehog microarray binding compounds – biochemical, small-molecule microarray, 635/667 nm fluorescence, primary screen (AID 1151).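 Note: Shh protein binding to compounds spotted on small-molecule microarray slides; score combines spot fluorescence intensity with signal-to-noise across triplicate slides.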 The note with it: 635 nm fluorescence, higher = more signal.

The source made the active and inactive calls. Unless noted, the rule behind the calls is not given here.

Chain of Focal adhesion kinase 1 (Homo sapiens) (Q05397 whole entry, looked up): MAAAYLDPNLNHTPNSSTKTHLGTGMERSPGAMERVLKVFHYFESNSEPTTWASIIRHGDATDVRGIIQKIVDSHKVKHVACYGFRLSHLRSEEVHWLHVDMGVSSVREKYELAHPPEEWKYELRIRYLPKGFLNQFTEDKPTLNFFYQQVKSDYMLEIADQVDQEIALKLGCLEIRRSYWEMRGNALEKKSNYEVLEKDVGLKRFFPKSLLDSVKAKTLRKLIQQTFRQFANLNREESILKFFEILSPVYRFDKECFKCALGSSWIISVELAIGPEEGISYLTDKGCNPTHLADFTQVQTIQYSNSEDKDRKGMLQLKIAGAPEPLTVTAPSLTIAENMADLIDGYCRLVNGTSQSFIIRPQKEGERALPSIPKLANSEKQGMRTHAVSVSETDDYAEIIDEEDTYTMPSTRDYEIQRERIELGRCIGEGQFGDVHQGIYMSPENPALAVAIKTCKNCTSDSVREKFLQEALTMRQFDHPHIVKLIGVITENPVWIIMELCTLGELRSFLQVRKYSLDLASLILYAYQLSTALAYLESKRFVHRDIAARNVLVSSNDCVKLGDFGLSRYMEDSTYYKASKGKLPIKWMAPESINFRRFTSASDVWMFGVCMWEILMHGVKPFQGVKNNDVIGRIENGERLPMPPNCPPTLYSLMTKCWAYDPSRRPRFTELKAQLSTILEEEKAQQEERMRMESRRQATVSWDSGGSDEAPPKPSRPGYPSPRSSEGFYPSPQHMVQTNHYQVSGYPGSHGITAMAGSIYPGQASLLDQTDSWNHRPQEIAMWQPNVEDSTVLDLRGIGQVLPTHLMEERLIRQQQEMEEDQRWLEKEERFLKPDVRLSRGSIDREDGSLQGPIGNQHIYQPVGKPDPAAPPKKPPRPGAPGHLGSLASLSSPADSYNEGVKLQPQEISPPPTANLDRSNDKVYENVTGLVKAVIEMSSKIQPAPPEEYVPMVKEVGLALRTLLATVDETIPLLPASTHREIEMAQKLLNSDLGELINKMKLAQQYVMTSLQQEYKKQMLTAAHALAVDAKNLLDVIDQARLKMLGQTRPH
Chain of Fibroblast growth factor 2 (Homo sapiens) (P09038 whole entry, looked up): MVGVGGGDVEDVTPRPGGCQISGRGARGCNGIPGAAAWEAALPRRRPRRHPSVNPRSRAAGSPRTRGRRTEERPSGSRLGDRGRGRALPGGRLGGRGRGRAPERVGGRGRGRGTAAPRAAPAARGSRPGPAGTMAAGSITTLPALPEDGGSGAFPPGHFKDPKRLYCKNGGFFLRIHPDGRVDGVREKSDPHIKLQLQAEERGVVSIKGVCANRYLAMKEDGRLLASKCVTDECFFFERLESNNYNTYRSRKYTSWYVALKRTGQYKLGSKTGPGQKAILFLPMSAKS

`CCC(CC)C(O)C1C=CC2C(=O)N(c3ccccc3)C(=O)C2N1Nc1ccc([N+](=O)[O-])cc1` (stereo not given): the composite z-score is 0.838 in test [1]; 1.23 in test [2]; 1.19 in [3]; 0.895 in test [4]; 0.081 in test [5]; -0.348 in [6]. Further, the composite z-score was 0.138 in the test with Lefty1; 1.11 in test [8]; 0.205 in test [10]; 0.754 in [15]; 0.124 in test [16]; 0.273 with Torsin-1A (Homo sapiens) [17]. Further, the results for the composite z-score (with Torsin-1A (Homo sapiens) [18]; in [19]) were 0.427 and 0.179, respectively. Moreover, the z-score in [7] was -1.38; in [9], 1.14 (inactive); in test [11], 0.0373 (inactive); in [12], -0.639 (inactive); in [13] it was -0.62 (inactive); in [14], -0.68 (inactive).

As for `[N-]=[N+]=Nc1ccccc1C[C@]1(C(=O)NCc2ccccc2)COC(c2ccc(OCCCO)cc2)=N1`, the composite z-score came to 1.39 in test [1]; 1.2 in [2]; 0.467 in test [3]; 0.963 in [4]; 1.16 in test [5]; 0.17 in test [6]. For the same compound, the composite z-score with Lefty1 was 0.556; in test [8], 1.14; in test [10], 0.607; in test [15], 1.01; in test [16] it was -0.104; in the test with Torsin-1A (Homo sapiens) [17] it was 0.413. In addition, the figures for the composite z-score (with Torsin-1A (Homo sapiens) [18]; in test [19]) were 0.932 and 0.153, respectively. Also, the z-score was 1.85 in test [7]; -5.16 (inactive) in test [9]; -4.89 (inactive) in test [11]; 0.106 (inactive) in test [12]; 0.101 (inactive) in [13]; -1.31 (inactive) in [14].

For `NC(=O)N1C(=O)C2C(C1=O)C1C=C(CCCO)C2C(C2CC2)N1Cc1cccc(OC(F)(F)F)c1` (stereo not given), the composite z-score in test [1] was 0.589; in test [2] it was 0.469; in [3], -0.0719; in test [4], 0.948; in test [5] it was 0.173; in test [6], -0.314. Moreover, the composite z-score was 0.341 in the test on Lefty1; 0.94 in test [8]; -0.352 in test [10]; -0.439 in test [15]; -0.182 in test [16]; 1.51 with Torsin-1A (Homo sapiens) [17]. Further, the composite z-score came to 1.59 in the test with Torsin-1A (Homo sapiens) [18] and 0.393 in test [19]. The z-score is 0.541 in [7]; -1.4 (inactive) in test [9]; -0.458 (inactive) in test [11]; 1.35 (inactive) in test [12]; 0.522 (inactive) in test [13]; 1.62 (inactive) in [14].

Consider `Cc1nc2cc(Br)ccc2c(=O)n1Cc1cccc(O)c1`, for which the composite z-score in [1] amounted to 0.391; in test [2] it was 0.941; in test [3], 0.872; in test [4], 0.539; in [5], 1.38; in [6] it was 1.81. For the same compound, the composite z-score was 1.22 in the test with Lefty1; 0.334 in test [8]; 0.59 in [10]; 0.57 in test [15]; -0.0567 in test [16]; 0.995 with Torsin-1A (Homo sapiens) [17]. In addition, the composite z-score with Torsin-1A (Homo sapiens) [18] came out at 0.407; in test [19], 1.29. Also, the z-score in test [7] is 0.287; in [9], 6.4 (inactive); in test [11], 0.267 (inactive); in test [12] it was -0.0703 (inactive); in test [13], -1.11 (inactive); in test [14], -0.978 (inactive).

`CC(=O)n1cc(C(O)C2C=CC3C(=O)N(c4ccccc4)C(=O)C3N2Nc2ccc(C(C)C)cc2)c2ccccc21` (stereo not given): the composite z-score in test [1] was determined as 0.701; in test [2], 1.2; in test [3] it was 1.03; in [4], 1.02; in test [5] it was 1; in test [6], 0.672. Moreover, the composite z-score in the test on Lefty1 was 0.304; in [8] it was 0.743; in test [10], 0.076; in [15], 1.88; in [16], 0.161; with Torsin-1A (Homo sapiens) [17], -0.285. Moreover, the composite z-score with Torsin-1A (Homo sapiens) [18] is 0.617; in test [19], -0.69. In addition, the z-score in test [7] was 0.662; in test [9], 0.22 (inactive); in [11] it was -0.609 (inactive); in test [12] it was -0.827 (inactive); in [13], 0.24 (inactive); in test [14] it was -0.247 (inactive).
